From PubChem BioAssay AID1159580 (chemical genetic matrix, 2015)
“And” between values parts separate entries of the source, which are not always exact repeats. Equal entries are not always repeated. Out of some 5,500 compounds screened, about 2,000 (36%) were called active. Another 18% or so got no clear call; they are omitted. No stated cut-off is given here; in the data, active means normalized growth mostly below about 0.91 (no sharp cut-off); inconclusive means no clear call, values can overlap the other calls; inactive means mostly above about 0.92. Some of the results follow.

Assay: chemical genetic growth profiling, strain panel (AID 1159580);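 further: tested at 20 µM; growth read once vehicle control cultures reached saturation at 30 °C; 1 = growth at the plate median or of vehicle wells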
Details: S. cerevisiae deletion strains, growth OD

Measured: normalized growth

CCN(CC)CCNC(=O)c1cc(Cl)c(N)cc1OC
inactive: locus YAL013W, strain DEP1, stronger effect = lower value 1.01 | locus YAL021C, strain ccr4, stronger effect = lower value 0.992 | locus YAL026C, strain drs2, stronger effect = lower value 0.998 | locus YAL030W, strain snc1, stronger effect = lower value 0.974 | locus YAL040C, strain CLN3, stronger effect = lower value 0.981 | locus YBL061C, strain skt5, stronger effect = lower value 0.976 | locus YBR009C, strain hhf1, stronger effect = lower value 0.987 | locus YBR021W, strain FUR4, stronger effect = lower value 1.02 | locus YBR023C, strain chs3, stronger effect = lower value 0.984 | locus YBR171W, strain sec66, stronger effect = lower value 0.979 | locus YBR229C, strain ROT2, stronger effect = lower value 1.01 | locus YBR231C, strain swc5, stronger effect = lower value 0.996 | locus YBR279W, strain paf1, stronger effect = lower value 0.992 | locus YCL011C, strain gbp2, stronger effect = lower value 0.94 | locus YCL016C, strain dcc1, stronger effect = lower value 0.948 | locus YCL029C, strain bik1, stronger effect = lower value 0.993 | locus YCL061C, strain MRC1 (second series), stronger effect = lower value 1.01 | locus YCL061C, strain MRC1, stronger effect = lower value 0.988 | locus YCL069W, strain vba3, stronger effect = lower value 0.985 | locus YCR088W, strain abp1, stronger effect = lower value 0.991 | locus YDL005C, strain med2, stronger effect = lower value 0.986 | locus YDL035C, strain GPR1, stronger effect = lower value 1.01 | locus YDL040C, strain nat1, stronger effect = lower value 0.988 | locus YDL074C, strain BRE1, stronger effect = lower value 1.02 | locus YDL101C, strain DUN1, stronger effect = lower value 1 | locus YDL134C, strain PPH21, stronger effect = lower value 1.01 | locus YDL185W, strain tfp1, stronger effect = lower value 0.996 | locus YDL192W, strain arf1, stronger effect = lower value 1.01 | locus YDR001C, strain nth1, stronger effect = lower value 0.968 | locus YDR069C, strain doa4, stronger effect = lower value 0.962 | locus YDR101C, strain arx1, stronger effect = lower value 0.985 | locus YDR137W, strain rgp1, stronger effect = lower value 0.967 | locus YDR150W, strain NUM1, stronger effect = lower value 1.02 and 1.01 | locus YDR159W, strain sac3, stronger effect = lower value 1.01 | locus YDR162C, strain NBP2, stronger effect = lower value 1.01 | locus YDR195W, strain ref2 0.974 | locus YDR297W, strain sur2, stronger effect = lower value 0.984 | locus YDR318W, strain mcm21, stronger effect = lower value 0.996 | locus YDR334W, strain swr1, stronger effect = lower value 0.93 | locus YDR335W, strain msn5, stronger effect = lower value 0.976 | locus YDR363W, strain ESC2, stronger effect = lower value 1.02 | locus YDR388W, stronger effect = lower value 0.995 | locus YDR392W, strain spt3, stronger effect = lower value 0.975 | locus YDR502C, strain sam2, stronger effect = lower value 0.988 | locus YEL003W, strain gim4, stronger effect = lower value 0.994 | locus YEL037C, strain rad23, stronger effect = lower value 0.976 | locus YEL061C, strain CIN8 (second series), stronger effect = lower value 0.978 | locus YEL061C, strain CIN8, stronger effect = lower value 1.01 | locus YER002W, strain NOP16, stronger effect = lower value 0.994 | locus YER015W, strain faa2, stronger effect = lower value 0.979 | locus YER016W, strain bim1, stronger effect = lower value 0.994 | locus YER110C, stronger effect = lower value 0.994 | locus YER111C, strain swi4, stronger effect = lower value 0.988 | locus YER155C, strain BEM2 (second series), stronger effect = lower value 1.03 | locus YER155C, strain BEM2, stronger effect = lower value 0.999 | locus YER167W, strain BCK2, stronger effect = lower value 1.01 | locus YFR010W, strain ubp6, stronger effect = lower value 0.969 | locus YGL078C, strain dbp3, stronger effect = lower value 0.997 | locus YGL086W, strain mad1, stronger effect = lower value 0.993 | locus YGL167C, strain pmr1, stronger effect = lower value 0.972 | locus YGL173C, strain kem1, stronger effect = lower value 0.98 | locus YGL227W, strain vid30, stronger effect = lower value 0.977 | locus YGL240W, strain doc1, stronger effect = lower value 1.01 | locus YGL248W, strain PDE1, stronger effect = lower value 1.01 | locus YGL253W, strain hxk2, stronger effect = lower value 0.981 | locus YGR078C, strain PAC10, stronger effect = lower value 1.02 | locus YGR135W, strain pre9, stronger effect = lower value 0.998 | locus YGR229C, strain SMI1, stronger effect = lower value 1.01 and 1.02 | locus YGR252W, strain gcn5, stronger effect = lower value 0.958 | locus YHR013C, strain ard1, stronger effect = lower value 0.955 | locus YHR027C, strain rpn1, stronger effect = lower value 0.963 | locus YHR030C, strain SLT2, stronger effect = lower value 1.01 and 1.07 | locus YHR079C, strain IRE1 (second series), stronger effect = lower value 0.994 | locus YHR079C, strain IRE1, stronger effect = lower value 1.07 | locus YHR094C, strain hxt1, stronger effect = lower value 0.992 | locus YHR129C, strain ARP1, stronger effect = lower value 1 | locus YHR142W, strain chs7, stronger effect = lower value 0.939 | locus YHR200W, strain rpn10, stronger effect = lower value 0.994 | locus YIL066C, strain RNR3, stronger effect = lower value 1.02 | locus YIL073C, strain SPO22, stronger effect = lower value 1.02 | locus YIL125W, strain kgd1, stronger effect = lower value 0.993 | locus YIR030C, strain dcg1, stronger effect = lower value 1 | locus YJL092W, strain hpr5, stronger effect = lower value 0.978 | locus YJL095W, strain BCK1 (second series), stronger effect = lower value 0.978 | locus YJL095W, strain BCK1, stronger effect = lower value 1 and 1.04 | locus YJL115W, strain asf1, stronger effect = lower value 0.953 | locus YJL129C, strain trk1, stronger effect = lower value 0.997 | locus YJL134W, strain LCB3, stronger effect = lower value 1.01 | locus YJL154C, strain vps35, stronger effect = lower value 0.971 | locus YJL164C, strain tpk1, stronger effect = lower value 1.01 | locus YJL166W, strain qcr8, stronger effect = lower value 0.956 | locus YJL168C, strain set2, stronger effect = lower value 0.992 | locus YJL187C, strain SWE1 (second series), stronger effect = lower value 1.02 | locus YJL187C, strain SWE1, stronger effect = lower value 0.989 | locus YJR043C, strain POL32, stronger effect = lower value 0.996 | locus YJR066W, strain TOR1, stronger effect = lower value 1
